About 83,000 compounds went through this panel and 20% of them were active in at least one assay; those are over-represented in the sample as a whole.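 Each cell line was grown in a 96-well plate and treated with one concentration of compound for 48 hours. Values below 10 were considered active.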 The source made the active and inactive calls.
The compounds below were run on SNB-75 CNS (assay: NCI-60 one-dose screen, 48 h (100 = growth as untreated, 0 = no growth, -100 = all killed)). Details: 10 µM unless noted.

| Structure (SMILES) | growth |
| --- | --- |
| COc1cc(C2CC(C3C(=O)N(C)C(=O)N(C)C3=O)=NN2C=O)cc(OC)c1OC (stereo not given) | 94.8% (inactive) |
| C=C1CCC2C3(C)COC(c4ccccc4)OC3CCC2(C)C1C/C=C1/C(=O)OCC1OC(C)=O (stereo not given) | 75.3% (inactive) |
| Clc1ccc(C2=NN(c3ccc(Cl)cc3)C(c3cccc(Nc4ccnc5cc(Cl)ccc45)c3)C2)cc1 (stereo not given) | 77.3% (inactive) |
| CC(=O)N1N=C(c2ccc(Nc3nc(NCCO)nc(NCCO)n3)cc2)CC1c1ccc(Cl)cc1 (stereo not given) | 84.7% (inactive) |
| O=C(c1ccccc1)c1ccc(Oc2ccc([N+](=O)[O-])cc2[N+](=O)[O-])cc1 | 85.2% (inactive) |
| O=C(C(=O)N1CCOCC1)c1cn(CCCn2cc(C(=O)C(=O)N3CCOCC3)c3ccccc32)c2ccccc12 | 94.7% (inactive) |
| CC(C)CC1NC(=O)C(CCCN)NC(=O)C(C(C)C)NC(=O)C2CCCN2C(=O)C(Cc2ccccc2)NC(=O)C(CC(C)C)NC(=O)C(CCCN)NC(=O)C(C(C)C)NC(=O)C2CCCN2C(=O)C(Cc2ccccc2)NC1=O (stereo not given) | -81.5% (active) |
| Cc1csc(C#Cc2cncc(O)c2)n1 | 139% (inactive) |
| COc1cc(/C=C/C(=O)C(C(=O)/C=C/c2ccc(OC(=O)CCNC34CC5CC(CC(C5)C3)C4)c(OC)c2)C(=O)CCNC23CC4CC(CC(C4)C2)C3)ccc1OC(=O)CCNC12CC3CC(CC(C3)C1)C2 (stereo not given) | -32.3% (active) |
| C/C=C(/C(=C/C)c1ccc(O)cc1)c1ccc(O)cc1 | 9.32% (active) |
| COc1cc(/C=C/C(=O)CC(=O)/C=C/c2ccc(OC(=O)CCNC34CC5CC(CC(C5)C3)C4)c(OC)c2)ccc1OC(=O)CCNC12CC3CC(CC(C3)C1)C2 | 7.02% (active) |
| Oc1c(Cl)cc(Cl)c(Cl)c1Cc1c(O)c(Cl)cc(Cl)c1Cl | 46.9% (inactive) |
| COc1cc(C2CC(c3ccc(C)cc3)=NN2C=O)ccc1OCCN(C)C (stereo not given) | 62.2% (inactive) |
| NS(=O)(=O)c1cc(C2(O)NC(=O)c3ccccc32)ccc1Cl (stereo not given) | 91.4% (inactive) |
| CCn1cnc(C[C@H](NC(=O)[C@H](CCCCNC(=O)Nc2cc(C(F)(F)F)cc(C(F)(F)F)c2)NC(=O)Nc2cc(C(F)(F)F)cc(C(F)(F)F)c2)C(=O)OC)c1 | -36.4% [100 µM] (active) |
| CS(=O)(=O)N1CCN(Cc2cc3nc(-c4cccc5[nH]ncc45)nc(N4CCOCC4)c3s2)CC1 (tested in a mixture with another compound) | -3.36% (active) |
| CN(C)c1ccc(-c2nc3ncc(Br)cc3o2)cc1 | 103% (inactive) |
| COc1ccc(-c2cc(-c3nnc(SCC(=O)Nc4ccc(C(C)=O)cc4)n3-c3ccccc3)c3ccccc3n2)cc1OC | 102% (inactive) |
| Nc1nc(NC2CC2)c2ncn(C3C=CC(CO)C3)c2n1 (stereo not given) | 117% (inactive) |
| C[C@]12CCC(=O)C=C1CC[C@H]1[C@@H]3C[C@@H](O)[C@](O)(C(=O)CO)[C@@]3(C)C[C@H](O)[C@@]12F | 108% (inactive) |

| Structure (SMILES) | growth |
| --- | --- |
| NS(=O)(=O)c1cc2c(cc1Cl)NC=NS2(=O)=O | 96.3% (inactive) |
| COc1cnc2c(c1)C(=O)c1c-2n(CCCn2ccnc2)c(=O)c2cc(F)ccc12 | 4.31% (active) |
| NC(=O)c1cc(Br)cc(Br)c1NS(=O)(=O)c1ccccc1 | 68.2% (inactive) |
| CN(C)c1ccc(-n2nc3ccccc3n2)cc1 | 108% (inactive) |
| CC1CN(C2CCCCC2)C(=O)NC1=O (stereo not given) | 93.4% (inactive) |
| O=C1C=CC(=O)N1c1ccccc1N1C(=O)C=CC1=O | 91.7% (inactive) |
| Cc1n(Cc2ccc3ccccc3c2)c2ccccc2[n+]1Cc1ccc2ccccc2c1 | -46.2% (active) |
| C[C@H]1O[C@@H](O[C@H]2[C@@H](O)C[C@H](O[C@H]3[C@@H](O)C[C@H](O[C@H]4CC[C@]5(C)C6C[C@@H](O)[C@]7(C)[C@@H](C8=CC(=O)OC8)CC[C@]7(O)C6CC[C@@H]5C4)O[C@@H]3C)O[C@@H]2C)C[C@H](O)[C@@H]1O (stereo not given in full) | -75.6% (active) |
| O=C(CNc1ccc2c(c1)C(=O)c1ccccc1C2=O)Nc1ccc2c(c1)C(=O)c1ccccc1C2=O | -51.4% (active) |
| Cc1sc2nc(N3CCCCC3)[nH]c(=O)c2c1C | 91% (inactive) |
| NC(=NCCCCCCN=C(N)/N=C(\N)Nc1ccc(Cl)cc1)/N=C(\N)Nc1ccc(Cl)cc1 | -7.16% (active) |
| COc1cc(NC(=O)NCc2ccco2)ccc1-c1ccc(NC(=O)NCc2ccco2)cc1OC | 65.3% (inactive) |
| CSc1nc(Nc2ccc(S(=O)(=O)Nc3ccon3)cc2)c(C#N)c(-c2ccc(Cl)cc2)n1 | 102% (inactive) |
| COP(=O)(OC)C(c1ccc(O)cc1)(c1ccc(O)cc1)c1ccc(O)cc1 | 112% (inactive) |
| C=C1CCC2C(C)(COC(=O)CC)C(OC(=O)CC)CCC2(C)C1C/C=C1/C(=O)OCC1OC(=O)CC (stereo not given) | -3.12% (active) |
| Cc1cnc2nc(-c3ccc(N(C)C)cc3)cn2c1 | 133% (inactive) |
| Cc1ccc2nc3c(n2c1)C(=O)C(=O)c1ccccc1-3 | -70.2% (active) |
| CC(C)=CCCC(C)c1ccc(C)c2c1OCN(CC1CCNCC1)C2 (stereo not given) | 89.3% (inactive) |
| CCOc1cc(/C=C/C(=O)C(C(=O)/C=C/c2ccc(OC(=O)CNc3nc4ccccc4[nH]3)c(OCC)c2)C(=O)CNc2nc3ccccc3[nH]2)ccc1OC(=O)CNc1nc2ccccc2[nH]1 | -18.1% (active) |
| COc1ccc(C(=O)/C=C/c2cccc(Nc3ccnc4cc(Cl)ccc34)c2)cc1 | -1.22% (active) |
